Data taken from PubChem BioAssay AID652065 (The Scripps Research Institute Molecular Screening Center, 2013).
Among all 4,300 compounds or so, about 3,000 (70%) were called active.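 How the source made its calls: active means inhibition above a per-plate cutoff, the mean inhibition of sample wells plus 3 SD (cut at about 35% in these data); inactive means the rest.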 So high a share suggests a set chosen from earlier hits. Only a sample is shown.

Assay: small molecules binding CAG repeat RNA – biochemical, fluorescence, confirmation (AID 652065);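 further: loss of TO-PRO-1 fluorescence as compound displaces dye from 1x1 AA loop RNA; 0% = DMSO only wells and 100% = 100 µM mitoxantrone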
Settings: r(CAG) RNA repeat, TO-PRO-1 dye displacement fluorescence; at 3 µM; active compounds read high

Row | Structure (SMILES) | inhibition
1 | O=C(N/N=C/c1cc(Cl)cc([N+](=O)[O-])c1O)C(O)(c1ccccc1)c1ccccc1 | 52.6% (active)
2 | COc1ccc(C(=O)Nc2cccc(/C=C(/CCC(=O)O)c3nc4ccccc4s3)c2)cc1 | 72.8% (active)
3 | Cc1oc2cc([N+](=O)[O-])c(O)c([N+](=O)[O-])c2c1C(=O)c1ccc(Br)cc1 | 50.2% (active)
4 | CCc1nnc(NS(=O)(=O)c2ccc(NC(=O)c3cccc(OC(F)(F)C(F)F)c3)cc2)s1 | 56.7% (active)
5 | O=C1Oc2ccccc2C(=O)/C1=C/c1ccccc1O | 39% (active)
6 | COc1ccc(C(CNC(=O)c2cccc(S(=O)(=O)Nc3ccccc3Cl)c2)N2CCOCC2)cc1 (stereo unspecified) | 63.9% (active)
7 | Fc1cccc(Cc2c(-c3cccc(Cl)c3)nc3ccc(Br)cn23)c1 | 40.3% (active)
8 | COc1cccc2sc(NNC(=O)c3nc4ccccc4s3)nc12 | 85% (active)
9 | COc1cc(NC(=O)c2ccccc2NS(=O)(=O)c2ccc(Cl)s2)cc(OC)c1 | 82% (active)
10 | CC(C)c1ccc(Nc2nnc(SCC(=O)c3nnc(-c4ccccc4)o3)s2)cc1 | 56.2% (active)
11 | N#CCC(=O)Nc1ccc(C(=O)OCC(=O)Nc2sc3c(c2C#N)CCCC3)cc1 | 33.2% (inactive)
12 | Cn1c2ccccc2c2cc(/C=C(\NC(=O)c3ccccc3)C(=O)NCC(=O)O)ccc21 | 39.8% (active)
13 | COc1cc(C2CC(=O)N3CN(Cc4ccccc4)CSC3=C2C#N)ccc1OCc1ccccc1 (stereo unspecified) | 25.8% (inactive)
14 | Cc1ccc(S(=O)(=O)N2[C@@H](c3ccc(Br)cc3)C(C(=O)O)=C[C@H]2CC2CCCC2)cc1 | 72.6% (active)
15 | O=C(Nc1ccccc1)Nc1nnc(COc2ccccc2F)s1 | 42.2% (active)
16 | Cc1ccccc1S(=O)(=O)N1[C@@H](c2cccc(Cl)c2)C(C(=O)O)=CC[C@H]1c1ccc(Cl)cc1 | 83.1% (active)
17 | O=C(Nc1nnc(-c2ccccc2)o1)c1cc(-c2cccs2)nc2ccccc12 | 68.2% (active)
18 | Cc1cccc(OCC(=O)Nc2ccc(C(=O)O)cc2NC(=O)COc2cccc(C)c2)c1 | 44.8% (active)
19 | O=C(O)c1ccc2c(c1)C(=O)N(c1ccc(/C=C/C(=O)c3ccccc3)cc1)C2=O | 65.3% (active)
20 | O=C(Nc1cccc(Cl)c1)Nc1ccccc1NS(=O)(=O)c1cccs1 | 34.4% (inactive)
21 | COc1ccc(OC)c(NC(=O)CSc2nc(-c3ccccc3)cc(=O)[nH]2)c1 | 24.5% (inactive)
